# From PubChem BioAssay AID848 (Columbia University Molecular Screening Center, 2007)
# About 160 (0.17%) of roughly 93,000 compounds were called active. The sample as a whole holds a higher share of actives than the screen did. Values without a mark were called inactive.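 Rule for the calls: active = cell count reduction exceeding the screen mean by over 5 SD, scaled to untreated wells per plate (cut at about 78% in these data); inactive = the rest.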
# Test: cytotoxicity in TNFa-stimulated HUVEC, primary screen, cytotoxicity control for VCAM1 expression modulator project, imaging, Hoechst nuclei count (AID 848);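 note: cells counted after 24 h of TNF alpha exposure following the 1 h pretreatment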
# Conditions: HUVEC TNFalpha-stimulated, at 2 µM, stronger effect = higher value
row,Compound,cell count reduction
1,O=C(Cc1ccc(S(=O)(=O)N2CCCC2)s1)NC1CCCCCC1,-12.9%
2,CCC(=O)NCCc1nc2ccccc2n1CC,14.3%
3,CCOC(=O)N1CCC(N(CCOC)C(=O)Nc2ccc(C)c(C)c2)CC1,10.5%
4,O=C(c1cccc(F)c1)N1CCN(c2ccc([N+](=O)[O-])c(N3CCCCC3)c2)CC1,-7.8%
5,CCC(=O)NNc1cc(=O)c2c(=O)n(C)c(=O)n(C)c2[nH]1,13%
6,O=C(Nc1ccccc1Cl)O/N=C(/c1ccccc1)c1ccccn1,9.5%
7,Cc1ccc(N2CCN(C3=NC(=O)/C(=C\c4cccs4)S3)CC2)cc1,-5.4%
8,CC(=O)N/C(=C/c1ccc(Cl)cc1)C(=O)NCCc1c[nH]c2ccccc12,-23.5%
9,COC(=O)c1ccc(C2C(Oc3ccccc3C)C(=O)N2CCc2ccc(OC)c(OC)c2)cc1 (centres undefined),-15.9%
10,CC1(C)Cc2c(sc3nc(SCC(=O)NCc4ccccc4)n(-c4ccccc4)c(=O)c23)CS1,-2.4%
11,CC(C)(C)NS(=O)(=O)c1ccc(NC(=O)NC2CCCCC2)cc1,2.5%
12,Fc1ccccc1COc1ccccc1CNCc1ccncc1,2.6%
13,CCn1c(SC)nc(O)c(C(c2ccc(OC)c(O)c2)c2c(O)nc(SC)n(CC)c2=O)c1=O,-7.3%
14,CCOc1cc(CNCCN(C)C)c(Cl)cc1OCC(=O)NCCc1ccccc1,8.2%
15,Cc1c(NC(=O)CCCOc2ccccc2)cccc1[N+](=O)[O-],15.7%
16,Cc1ccc(NC(=S)NCCN2CCOCC2)cc1,-14.3%
17,O=C(/C=C/c1ccco1)Nc1ccc(Oc2ccccc2)cc1,-16.8%
18,CC(Oc1ccc(-c2ccccc2)c(F)c1)c1ccn(S(=O)(=O)c2cccc3ccccc23)n1 (centres undefined),-7.1%
19,COc1ccc(CN2CCn3ncc(C(=O)Nc4ccc(Cl)cc4Cl)c3C2=O)cc1,-5.8%
20,COc1ccc(-c2c(C(C)=O)c(C)nc3sc4c(=O)n(-c5ccc(C)cc5)nnc4c23)cc1,-14.8%
21,Cc1cc(C)nc(SC(C)C(=O)N/N=C/c2cccs2)n1 (centres undefined),-19.7%
22,O=C(NCc1cccnc1)c1cccnc1Sc1ccc(Cl)cc1,-20.6%
23,COc1ccc(/C=C(\NC(=O)c2ccc(OC)c(OC)c2)C(=O)NCCc2c[nH]c3ccccc23)cc1,-3.8%
24,Cc1nn(Cc2ccccc2Cl)c(C)c1NC(=O)Cn1nc([N+](=O)[O-])c(Cl)c1C,10.2%
25,Cc1cc(C)c2cc(CN(Cc3nnnn3Cc3ccc(F)cc3)C3CCCC3)c(=O)[nH]c2c1,-8.7%
26,C=CCNc1cnn(-c2ccc(C)cc2)c(=O)c1Cl,-7.9%
27,CCC(C)n1c(-c2cc(OC)c(OC)c(OC)c2)nc2nc3ccccc3nc21 (centres undefined),5.6%

row,Compound,cell count reduction
1,O=C(NCC1CCCO1)/C(=C\c1ccco1)NC(=O)c1ccccc1 (centres undefined),4.8%
2,C(=N/N1CCN(c2ccccc2)CC1)/c1cccs1,-6.5%
3,CC1CC(C)CN(C(=O)CSc2nnc(CSc3ncccn3)n2C)C1 (centres undefined),-24.8%
4,O=C(Cc1ccc2c(c1)CCCC2)Nc1ccccc1Cl,7.2%
5,O=C(N/N=C\c1ccc(-c2ccc(Cl)c(Cl)c2)o1)C(=O)N1CCCC1,-10.6%
6,Cc1cccc(N2CCN(S(=O)(=O)c3ccc4[nH]c(=O)c(=O)[nH]c4c3)CC2C)c1 (centres undefined),-4.3%
7,CNC(=S)NNC(=O)c1sccc1OCc1ccccc1,-14.5%
8,O=C(CCC(=O)OCc1cccc(C(=O)Oc2ccccc2)c1)Nc1cccc2ccccc12,-13%
9,CC1CN(c2nc(-c3ccccc3)nnc2-c2ccccc2)CC(C)O1 (centres undefined),-11%
10,O=C(Nc1ccccc1)O/N=C1\CCCCC1c1ccc([N+](=O)[O-])cc1[N+](=O)[O-] (centres undefined),-15.6%
11,C/C(=N\NS(=O)(=O)c1cccc([N+](=O)[O-])c1)c1cc2ccccc2o1,-56%
12,CCc1ccc(NC(=O)CN2C(=O)CSC2=O)cc1,-18.2%
13,Cc1cc2c(cc1C)N(C(=O)CN1C(=O)c3ccccc3C1=O)C(C)(C)c1ssc(=S)c1-2,-9.3%
14,Cc1ccc(/C=N/NC(=O)c2sccc2OCc2ccc(F)cc2)cc1,-8.8%
15,c1ccc2c(CSCc3nc4ccccc4[nH]3)cccc2c1,-12.2%
16,O=C(Nc1cc(C(F)(F)F)ccc1Cl)c1cc2nc3c(c(C(F)(F)F)n2n1)CCCC3,-32.1%
17,C=CCn1c(SCC(=O)c2c(N)n(C)c(=O)n(C)c2=O)nc2sc(CC)cc2c1=O,-45.1%
18,COc1ccc(Oc2coc3cc(OC(=O)c4cncc(Br)c4)ccc3c2=O)cc1,7%
19,CC(C(=O)Nc1ccc(F)c(F)c1F)N1CCCCCC1 (centres undefined),0%
20,O=C(Oc1ccccc1)Oc1ccc2c(c1)oc(=O)c1ccccc12,-8.6%
21,COc1ccc(NC(=O)/C(Cl)=C(/Cl)S(=O)Cc2ccc(C)cc2)cn1 (centres undefined),81.9% (active)
22,CC(C)(CCl)C(=O)Nc1ccc(Sc2ccc(F)cc2)cc1,-6.3%
23,COc1ccc(C(=O)NC(=S)Nc2ccccc2N2CCN(S(C)(=O)=O)CC2)cc1OC,-26.7%
24,Cc1cc(C)n2nc(C(=O)NC(C)(C)C)nc2n1,14.4%
25,COc1c(Cl)cc(C(=O)Nc2ccc(Cl)cn2)cc1Cl,-4.4%
26,O=C(c1ccccc1)C(Cn1cncn1)C(Sc1ccccc1)c1ccccc1 (centres undefined),-17.7%
27,CCOc1cccc(SCc2noc(C(=O)NC(C)C)c2C(=O)O)c1,-41.1%
